Test results from PubChem BioAssay (NCI).
About 79,000 compounds went through this panel and 15% of them were active in at least one assay; those are over-represented in the sample as a whole. Active and inactive are the calls of the source. Cut-off read from the data, not from the text of the source: active = growth inhibition above about 70%; inactive = the rest.

Columns and labels:
[1] = NCI Yeast Anticancer Drug Screen. Data for the wt1 strain (AID 149);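 note: 0% = growth of vehicle-treated wt1 cultures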; conditions: S. cerevisiae wt1 strain (SPY 50644) growth inhibition, stronger effect = higher value
How it was run: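 Vehicle-normalised growth inhibition; strain wt1; compound exposure.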

[2] = NCI Yeast Anticancer Drug Screen. Data for the rad50EPP+ strain (AID 151);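 note: 0% = growth of vehicle-treated control cultures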; conditions: S. cerevisiae rad50 mutant strain, stronger effect = higher value
How it was run: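 One strain with a rad50 alteration (rad50EPP+) was compound-treated, its growth then compared to that of vehicle controls.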

[3] = NCI Yeast Anticancer Drug Screen. Data for the mgt1 strain (AID 153); conditions: S. cerevisiae mgt1 mutant growth inhibition, stronger effect = higher value
How it was run: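 After exposure of the mgt1 yeast mutant to compound, growth was measured and reported as inhibition compared with vehicle controls.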

[4] = NCI Yeast Anticancer Drug Screen. Data for the rad50 strain (AID 155);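 note: 0% = growth of vehicle-only cultures of the same strain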; conditions: S. cerevisiae rad50 strain growth inhibition, stronger effect = higher value
How it was run: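 A DNA repair-deficient yeast mutant serves as the test organism; compound-induced growth inhibition is calculated against vehicle-treated cells.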

[5] = NCI Yeast Anticancer Drug Screen. Data for the mec2-1 strain (AID 157); conditions: S. cerevisiae mec2-1 strain, stronger effect = higher value
How it was run: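 Test agents were screened against the mec2-1 yeast strain, with defined DNA repair or cell cycle alteration. Growth was scored as inhibition against vehicle-only controls.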

[6] = NCI Yeast Anticancer Drug Screen. Data for the rad14 strain (AID 159);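 note: 0% = growth of vehicle-treated control cultures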; conditions: S. cerevisiae rad14 strain growth inhibition, stronger effect = higher value
How it was run: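 Vehicle-treated cultures served as the baseline for growth inhibition of a DNA repair-mutant yeast strain exposed to each compound.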

[7] = NCI Yeast Anticancer Drug Screen. Data for the sgs1 mgt1 strain (AID 161);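 note: 0% = growth of cultures given vehicle only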; conditions: S. cerevisiae sgs1 mgt1 strain, stronger effect = higher value
How it was run: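 Mutant yeast exposed to compound; growth scored against vehicle-only wells.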

[8] = NCI Yeast Anticancer Drug Screen. Data for the CLN2oe strain (AID 163);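 note: 0% = growth of vehicle-only control cultures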; conditions: S. cerevisiae CLN2oe strain, stronger effect = higher value
How it was run: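 Here, growth inhibition in a cell-cycle-altered yeast strain after compound exposure was quantified against vehicle control growth.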

[9] = NCI Yeast Anticancer Drug Screen. Data for the cln2 rad14 strain (AID 165);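 note: 0% = growth equal to vehicle treated cultures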; conditions: S. cerevisiae cln2 rad14 strain, stronger effect = higher value
How it was run: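 Growth of compound-exposed yeast (cln2 rad14 genotype) measured and expressed as inhibition relative to vehicle.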

[10] = NCI Yeast Anticancer Drug Screen. Data for the bub3 strain (AID 167); conditions: S. cerevisiae bub3 mutant strain, stronger effect = higher value
How it was run: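 Inhibition values come from growth of compound-treated mutant yeast normalised to vehicle-treated controls.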

[11] = NCI Yeast Anticancer Drug Screen. Data for the wt2 strain (AID 169);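 note: 0% = growth of vehicle-treated yeast cultures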; conditions: S. cerevisiae wt2 strain growth inhibition, stronger effect = higher value
How it was run: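 Genetically defined yeast strains from a DNA-repair/cell-cycle panel were used. Compound-exposed yeast growth was measured, and the inhibition was calculated relative to vehicle treatment.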

[12] = NCI Yeast Anticancer Drug Screen. Data for the mlh1 strain (AID 171);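 note: 0% = growth of vehicle-treated control cultures of the same strain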; conditions: S. cerevisiae mlh1 strain growth inhibition, stronger effect = higher value
How it was run: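 Here the genetically defined yeast mutant is grown with each compound, and the extent to which its growth falls below that of vehicle-exposed cells is reported.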

[13] = NCI Yeast Anticancer Drug Screen. Data for the sgs1 strain (AID 173);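 note: 0% = growth of vehicle-only control cultures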; conditions: S. cerevisiae sgs1 mutant, stronger effect = higher value
How it was run: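 Relative growth inhibition, referenced to vehicle, was determined in a yeast strain with a defined alteration affecting DNA damage repair or cell cycle control after compound exposure.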

[14] = NCI Yeast Anticancer Drug Screen. Data for the mlh1 rad18 strain (AID 175); conditions: S. cerevisiae mlh1 rad18 strain growth inhibition, stronger effect = higher value
How it was run: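 In this whole-cell yeast screen, a strain with altered DNA damage repair is challenged with compound, and its growth is measured against matched vehicle-treated controls.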

[15] = NCI Yeast Anticancer Drug Screen. Data for the rad18 strain (AID 177); conditions: S. cerevisiae rad18 mutant growth inhibition, stronger effect = higher value
How it was run: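 Screen uses a yeast strain with a defined lesion in DNA damage repair; compound effect is read as loss of growth compared to untreated vehicle cultures.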

[16] = at 5.0 µM (retest, dose inferred, filed as 0.5)
[17] = at 50.0 µM (retest, dose inferred, filed as 5.0)

Measured: growth inhibition

COc1ccc(C(=O)OCCc2ccccc2)cc1
active: [10]; [17] 79%
inactive: [1]; at 1.2 µM -2% | [1]; at 3.7 µM -5% | [1]; at 11.0 µM -5% | [1]; at 33.0 µM -7% | [1]; at 100.0 µM -8% | [2]; at 1.2 µM 10% | [2]; at 3.7 µM 16% | [2]; at 11.0 µM 19% | [2]; at 33.0 µM 31% | [2]; at 100.0 µM 47% | [3]; at 1.2 µM -4% | [3]; at 3.7 µM -3% | [3]; at 11.0 µM -3% | [3]; at 33.0 µM -5% | [3]; at 100.0 µM -4% | [4]; at 1.2 µM 6% | [4]; at 3.7 µM 3% | [4]; [16] -3% | [4]; at 11.0 µM 1% | [4]; at 33.0 µM 13% | [4]; [17] 23% | [4]; at 50.0 µM -7.35% | [4]; at 100.0 µM 9% | [5]; at 1.2 µM -1% | [5]; at 3.7 µM -4% | [5]; [16] -28% | [5]; at 11.0 µM -4% | [5]; at 33.0 µM -5% | [5]; [17] -14% | [5]; at 50.0 µM 1.85% | [5]; at 100.0 µM -5% | [6]; at 1.2 µM 5% | [6]; at 3.7 µM 0% | [6]; at 11.0 µM -6% | [6]; at 33.0 µM 3% | [6]; at 100.0 µM 4% | [7]; [16] 7% | [7]; [17] 32% | [7]; at 50.0 µM 6.8% | [8]; at 1.2 µM -3% | [8]; at 3.7 µM -9% | [8]; at 11.0 µM -10% | [8]; at 33.0 µM -7% | [8]; at 100.0 µM -6% | [9]; [16] -1% | [9]; [17] -2% | [9]; at 50.0 µM -10.5% | [10]; at 1.2 µM 2% | [10]; at 3.7 µM 12% | [10]; [16] 20% | [10]; at 11.0 µM 16% | [10]; at 33.0 µM 34% | [10]; at 50.0 µM 56.5% | [10]; at 100.0 µM 34% | [11]; at 1.2 µM -6% | [11]; at 3.7 µM -9% | [11]; at 11.0 µM -3% | [11]; at 33.0 µM -12% | [11]; at 100.0 µM -8% | [12]; at 1.2 µM 0% | [12]; at 3.7 µM 0% | [12]; at 11.0 µM -5% | [12]; at 33.0 µM 1% | [12]; at 100.0 µM 9% | [13]; at 1.2 µM -15% | [13]; at 3.7 µM 7% | [13]; at 11.0 µM -18% | [13]; at 33.0 µM -2% | [13]; at 100.0 µM -4% | [14]; [16] 10% | [14]; [17] 64% | [14]; at 50.0 µM -16.4% | [15]; at 1.2 µM 3% | [15]; at 3.7 µM 3% | [15]; at 11.0 µM 0% | [15]; at 33.0 µM 9% | [15]; at 100.0 µM 8%
